Assay [1] has as its target Bcl-2-like protein 1 (Homo sapiens) (UniProt Q07817). As to the kind of experiment: Bcl-xL BH3-peptide displacement, hit confirmation – biochemical, fluorescence polarization, counter-screen for MCL1 inhibitor project (AID 2166;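 active = inhibition above a cutoff equal to the mean inhibition of all tested compounds plus 3 SD, cut at about 30% in these data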). The settings on record: GST-Bcl-xL / FITC-Bim BH3 peptide FP binding; at 10.9 µM; active compounds read high. For orientation: In fluorescence polarisation assays a small probe gives low polarisation when free and higher when bound to something large.

Assay [2] has as its target Induced myeloid leukemia cell differentiation protein Mcl-1 (Homo sapiens) (UniProt Q07820). As to the kind of experiment: MCL1-BIM peptide interaction disruptors – biochemical, fluorescence polarization, triplicate, confirmation (AID 2168;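 active = inhibition above the average of all tested compounds plus 3 SD, cut at about 40% in these data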;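 also: 0% = DMSO wells and 100% = unlabeled Bim-BH3 control peptide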). To be noted: GST-MCL1 / FITC-Bim-BH3 fluorescence polarization; at 10.9 µM; active compounds read high.
Assay [3] relates to Fam108b (Abhd17b) serine hydrolase [Mus musculus]. As to the kind of experiment: inhibition of Fam108b (Abhd17b) hydrolase – biochemical, fluorescence polarization, triplicate, counter-screen for RBBP9 inhibitor project, confirmation (AID 1978).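 Also: 0% = median of active Fam108b wells and 100% = catalytically dead S170A mutant; inhibitors free the probe so polarization falls as inhibition rises.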 The settings on record: recombinant Fam108b, FP-Rh probe fluorescence polarization; at 9.51 µM; active compounds read high.
Assay [4] addresses Protein-arginine deiminase type-4 (Homo sapiens) (UniProt Q9UM07). In words: protein arginine deiminase 4 blockade, retest – biochemical, fluorescence polarization, confirmation (AID 488796;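 active = mean inhibition across replicates above the hit cutoff set by the earlier primary screen, cut at about 15% in these data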;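 also: inhibitors block active-site labeling by the probe so polarization falls; 0% = PAD4 with probe and DMSO and 100% = probe without PAD4 enzyme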). To be noted: recombinant PAD4, RCA probe fluorescence polarization; at 6.36 µM; active compounds read high.
Assay [5] concerns the target Protein phosphatase methylesterase 1 (Homo sapiens) (UniProt Q9Y570). In words: human PME-1 methylesterase inhibition confirmation – biochemical, fluorescence polarization, FP-Rh probe, triplicate (AID 2171;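 active = inhibition above the hit cutoff set in the earlier primary screen, cut at about 27% in these data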;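 also: 0% = enzyme with DMSO and 100% = wells lacking PME-1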). To be noted: recombinant PME-1, FP-Rh probe fluorescence polarization; at 5.9 µM; active compounds read high.
Assay [6] can be described thus: BSA probe fluorescence interference – biochemical, TAMRA-labeled BSA, counter-screen for TCR-CD3 interaction inhibitor project (AID 652035; in the data active = inhibition above about 23%;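 also: 0% = buffer low control and 100% = reference high control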). The settings on record: TAMRA-labeled BSA probe fluorescence counterscreen; at 9.4 µM; active compounds read high. For orientation: Counterscreens check selectivity or assay interference.
Assay [7] deals with T-cell receptor (TCR)-CD3 interaction, human. In words: blockers of TCR binding to CD3 – biochemical, fluorescence, TAMRA-labeled TCR probe, confirmation (AID 652036; in the data active = inhibition above about 19%). The settings on record: TAMRA-labeled TCR probe fluorescence binding assay; at 9.4 µM; active compounds read high.
Assay [8] deals with (Lyso)-N-acylphosphatidylethanolamine lipase (Mus musculus) (UniProt Q8VD66). In words: mouse ABHD4 hydrolase blockers, triplicate – biochemical, fluorescence polarization, confirmation (AID 720658;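 active = mean inhibition across replicates above the hit cutoff set in the primary screen, cut at about 30% in these data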;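 also: 0% = wild-type ABHD4 with DMSO and 100% = catalytically dead S159A mutant with DMSO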). To be noted: purified mABHD4, FP-Rh probe fluorescence polarization; at 8.92 µM; active compounds read high.
Assay [9] has as its target Glutathione S-transferase omega-1 (Homo sapiens) (UniProt P78417). As to the kind of experiment: recombinant GSTO1 blockers, retest – biochemical, fluorescence polarization, triplicate, counter-screen for RBBP9 inhibitor project, confirmation (AID 2176;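 active = inhibition above the primary screen's cutoff, its mean inhibition plus 3 SD, cut at about 35% in these data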;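 also: loss of polarization as inhibitors block binding of rhodamine sulfonate ester activity probe; 0% = GSTO1 with DMSO and 100% = wells lacking GSTO1 enzyme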). To be noted: recombinant GSTO1, probe fluorescence polarization; at 5.96 µM; active compounds read high.
In assay [10] the target is Platelet-activating factor acetylhydrolase (Homo sapiens) (UniProt Q13093). In words: inhibition of plasma PAF acetylhydrolase – biochemical, fluorescence polarization, human, confirmation (AID 463230;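 active = mean inhibition of the triplicate above the hit cutoff set for the earlier primary screen, cut at about 25% in these data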;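 also: 0% = enzyme with DMSO and 100% = wells lacking pPAFAH enzyme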). The settings on record: recombinant pPAFAH, FP-Rh probe fluorescence polarization; at 3.39 µM; active compounds read high.
The nature of assay [11]: suppression of KLF5 promoter-driven luciferase – DLD-1 cells, luminescence, confirmation (AID 1834;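 active = inhibition above a set limit taken from the earlier primary screen, cut at about 63% in these data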;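 also: 0% = DMSO wells and 100% = LY294002 at 200 µM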). The settings on record: DLD-1 KLF5 promoter firefly luciferase reporter, at 4 µM, active compounds read high. On the technique in general: A reporter such as luciferase makes a cellular process visible.
Assay [12] is described as follows: IEC-6 intestinal cell killing – luminescence, triplicate, cytotoxicity control for KLF5 inhibitor project (AID 1905; in the data active = inhibition above about 23%;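 also: cells exposed to compounds for 48 hours before viability read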). The settings on record: IEC-6 rat intestinal cells, viability luminescence; at 4 µM; active compounds read high.
The test system of assay [13] is transactivating tegument protein VP16 (Human herpesvirus 1). As to the kind of experiment: compounds suppressing VP16-driven luciferase signal – cell-based, luminescence, single concentration, counter-screen for SRC2 inhibitor project (AID 652007; in the data active = inhibition above about 36%). To be noted: cell-based VP16 transactivation luciferase reporter, at 8.9 µM, active compounds read high.
Assay [14] addresses Nuclear receptor coactivator 2 (Homo sapiens) (UniProt Q15596). In words: inhibition of GAL4-SRC2 driven luciferase expression – cell-based, luminescence, HEK293, triplicate, confirmation (AID 652008;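 active = mean inhibition above 46.5%, the solvent-only control mean plus 3 SD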;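 also: 0% = DMSO-treated cells and 100% = Gossypol at 36 µM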). To be noted: HEK293 GAL4-SRC2 luciferase reporter, at 8.9 µM, active compounds read high.
Assay [15] in a line: VP16-driven transactivation reporter suppression – cell-based, luminescence, HEK293, counter-screen for COUP-TFII antagonist project (AID 687007; in the data active = inhibition above about 13%). The settings on record: HEK293 Gal4-VP16 luciferase reporter, at 8.5 µM, active compounds read high.
Assay [16] has as its target COUP transcription factor 2 (Homo sapiens) (UniProt P24468). As to the kind of experiment: retest of COUP-TFII reporter suppressors – cell-based, luciferase reporter, HEK293, triplicate, confirmation (AID 687008;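 active = mean inhibition over three repeats above a set limit taken from the earlier primary screen, cut at about 38% in these data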;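 also: 100% = cells given the luciferase reporter alone without the COUP-TF2 vector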). To be noted: HEK293 NGFI-A luciferase reporter, luminescence; at 8.5 µM; active compounds read high.
Assay [17] concerns the target Serine protease HTRA1 (Homo sapiens) (UniProt Q92743). In words: confirming inhibition of human HTRA1 – biochemical, fluorescence polarization, confirmation (AID 540248;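 active = mean inhibition over three repeats above a set limit taken from the earlier primary screen, cut at about 37% in these data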;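 also: 0% = HTRA1 with DMSO and 100% = wells lacking HTRA1; inhibitors block probe binding so polarization drops and inhibition rises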). The settings on record: recombinant HTRA1, FP-rhodamine activity-based probe, at 5.96 µM, active compounds read high.
Assay [18] has as its target Platelet-activating factor acetylhydrolase IB subunit alpha1 (Homo sapiens) (UniProt Q15102). In words: inhibition of PAF acetylhydrolase 1B subunit 3 – biochemical, fluorescence polarization, human, confirmation (AID 493032;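 active = average inhibition over triplicate runs above the hit cutoff set in the earlier primary screen, cut at about 25% in these data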;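 also: 0% = enzyme with DMSO and 100% = wells lacking PAFAH1B3 protein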). The settings on record: recombinant PAFAH1B3, FP-Rh activity-based probe, at 3.39 µM, active compounds read high.
For assay [19], the target named is Oxysterols receptor LXR-beta (Homo sapiens) (UniProt P55055). As to the kind of experiment: nonspecific reporter activation via LXR – cell-based, luminescence, HEK293, H. contortus campaign, counter-screen for hcDAF-12 agonist project, confirmation (AID 743027;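 active = mean percent activation of the reporter above a cutoff set as the average over tested compounds plus their standard deviation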). To be noted: HEK293 Gal4-LXR tk-luc reporter, 24 h, at 6.8 µM, active compounds read high, normalized: DMSO 0%, positive control 100%.

The test system of assay [20] is Nuclear hormone receptor DAF-12 (Haemonchus contortus). In words: hcDAF-12 luciferase reporter activation, retest – cell-based, luminescence, HEK293, lit1-tk-luc, triplicate, confirmation (AID 743032;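 active = mean activation across triplicate tests above the threshold derived from the earlier primary screen, cut at about 5.5% in these data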;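 also: 0% = DMSO only wells and 100% = 3 µM Δ7-dafachronic acid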). The settings on record: HEK293 hcDAF-12 lit1-tk-luc reporter, at 6.8 µM, active compounds read high, % of Δ7-dafachronic acid response.

Unmarked numbers belong to inactive results. The list shows a part of the results. Active and inactive are the calls of the source.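 The calls were made as follows, unless noted: active = inhibition above a limit from the primary screen, the mean over all compounds plus 3 SD (cut at about 19% in these data); inactive = the rest.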

Experimental findings from PubChem BioAssay are described below.

Usually inhibition stands for the change of the read-out against control, counted positive when it falls.

Chain of Bcl-2-like protein 1 (Homo sapiens) (Q07817 whole entry, looked up): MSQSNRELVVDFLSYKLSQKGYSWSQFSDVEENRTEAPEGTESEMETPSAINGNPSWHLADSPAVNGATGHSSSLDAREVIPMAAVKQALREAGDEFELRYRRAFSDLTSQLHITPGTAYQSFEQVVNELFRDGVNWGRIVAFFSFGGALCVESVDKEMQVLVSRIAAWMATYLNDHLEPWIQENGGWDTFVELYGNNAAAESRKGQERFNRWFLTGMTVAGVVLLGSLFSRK
Chain of Platelet-activating factor acetylhydrolase (Homo sapiens) (Q13093 whole entry, looked up): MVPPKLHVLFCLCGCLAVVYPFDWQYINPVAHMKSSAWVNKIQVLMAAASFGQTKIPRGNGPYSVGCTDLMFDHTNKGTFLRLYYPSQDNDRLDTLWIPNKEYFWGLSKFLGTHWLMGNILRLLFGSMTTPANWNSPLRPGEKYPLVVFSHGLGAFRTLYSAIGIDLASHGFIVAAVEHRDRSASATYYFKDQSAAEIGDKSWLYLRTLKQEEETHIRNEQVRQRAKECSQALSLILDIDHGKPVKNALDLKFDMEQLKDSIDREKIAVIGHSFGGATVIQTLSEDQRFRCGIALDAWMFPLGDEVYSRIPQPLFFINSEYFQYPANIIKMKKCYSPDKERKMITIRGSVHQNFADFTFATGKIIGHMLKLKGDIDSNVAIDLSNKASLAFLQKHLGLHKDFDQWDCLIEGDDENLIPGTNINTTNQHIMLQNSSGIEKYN
Chain of Glutathione S-transferase omega-1 (Homo sapiens) (P78417 whole entry, looked up): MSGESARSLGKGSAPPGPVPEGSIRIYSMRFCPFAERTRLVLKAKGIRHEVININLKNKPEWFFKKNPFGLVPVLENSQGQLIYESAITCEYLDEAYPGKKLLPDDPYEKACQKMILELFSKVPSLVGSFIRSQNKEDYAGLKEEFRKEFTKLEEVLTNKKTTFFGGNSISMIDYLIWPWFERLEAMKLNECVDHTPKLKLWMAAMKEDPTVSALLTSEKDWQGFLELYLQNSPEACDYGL
Chain of Induced myeloid leukemia cell differentiation protein Mcl-1 (Homo sapiens) (Q07820 whole entry, looked up): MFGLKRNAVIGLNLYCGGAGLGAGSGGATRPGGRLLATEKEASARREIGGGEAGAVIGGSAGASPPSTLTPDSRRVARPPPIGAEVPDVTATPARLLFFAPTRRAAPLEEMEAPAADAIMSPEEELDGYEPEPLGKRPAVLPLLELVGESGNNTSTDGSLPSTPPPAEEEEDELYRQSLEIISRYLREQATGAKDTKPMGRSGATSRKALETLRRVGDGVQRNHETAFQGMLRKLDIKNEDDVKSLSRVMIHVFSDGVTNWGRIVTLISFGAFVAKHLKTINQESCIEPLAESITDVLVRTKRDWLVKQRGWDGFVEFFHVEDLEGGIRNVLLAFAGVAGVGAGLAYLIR
Chain of Protein phosphatase methylesterase 1 (Homo sapiens) (Q9Y570 whole entry, looked up): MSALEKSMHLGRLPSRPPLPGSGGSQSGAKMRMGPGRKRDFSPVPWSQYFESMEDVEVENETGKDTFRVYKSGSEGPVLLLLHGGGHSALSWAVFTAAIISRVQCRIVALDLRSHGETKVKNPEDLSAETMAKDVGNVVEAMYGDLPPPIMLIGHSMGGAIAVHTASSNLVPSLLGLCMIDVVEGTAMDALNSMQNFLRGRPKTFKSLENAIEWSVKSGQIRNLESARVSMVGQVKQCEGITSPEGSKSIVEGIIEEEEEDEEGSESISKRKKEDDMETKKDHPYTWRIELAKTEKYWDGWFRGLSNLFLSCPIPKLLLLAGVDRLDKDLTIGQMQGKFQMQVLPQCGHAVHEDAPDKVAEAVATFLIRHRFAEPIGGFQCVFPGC
Chain of (Lyso)-N-acylphosphatidylethanolamine lipase (Mus musculus) (Q8VD66 whole entry, looked up): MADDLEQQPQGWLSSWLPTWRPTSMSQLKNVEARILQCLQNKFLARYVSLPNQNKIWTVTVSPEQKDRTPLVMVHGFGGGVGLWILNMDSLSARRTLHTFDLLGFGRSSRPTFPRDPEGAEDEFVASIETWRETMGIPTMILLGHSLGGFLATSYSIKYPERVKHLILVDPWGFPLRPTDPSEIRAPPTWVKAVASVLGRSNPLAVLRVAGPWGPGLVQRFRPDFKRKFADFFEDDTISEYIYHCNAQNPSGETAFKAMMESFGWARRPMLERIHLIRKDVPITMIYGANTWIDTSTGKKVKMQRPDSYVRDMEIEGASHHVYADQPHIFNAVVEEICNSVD
Chain of Nuclear receptor coactivator 2 (Homo sapiens) (Q15596 whole entry, looked up, the tested form may be a part): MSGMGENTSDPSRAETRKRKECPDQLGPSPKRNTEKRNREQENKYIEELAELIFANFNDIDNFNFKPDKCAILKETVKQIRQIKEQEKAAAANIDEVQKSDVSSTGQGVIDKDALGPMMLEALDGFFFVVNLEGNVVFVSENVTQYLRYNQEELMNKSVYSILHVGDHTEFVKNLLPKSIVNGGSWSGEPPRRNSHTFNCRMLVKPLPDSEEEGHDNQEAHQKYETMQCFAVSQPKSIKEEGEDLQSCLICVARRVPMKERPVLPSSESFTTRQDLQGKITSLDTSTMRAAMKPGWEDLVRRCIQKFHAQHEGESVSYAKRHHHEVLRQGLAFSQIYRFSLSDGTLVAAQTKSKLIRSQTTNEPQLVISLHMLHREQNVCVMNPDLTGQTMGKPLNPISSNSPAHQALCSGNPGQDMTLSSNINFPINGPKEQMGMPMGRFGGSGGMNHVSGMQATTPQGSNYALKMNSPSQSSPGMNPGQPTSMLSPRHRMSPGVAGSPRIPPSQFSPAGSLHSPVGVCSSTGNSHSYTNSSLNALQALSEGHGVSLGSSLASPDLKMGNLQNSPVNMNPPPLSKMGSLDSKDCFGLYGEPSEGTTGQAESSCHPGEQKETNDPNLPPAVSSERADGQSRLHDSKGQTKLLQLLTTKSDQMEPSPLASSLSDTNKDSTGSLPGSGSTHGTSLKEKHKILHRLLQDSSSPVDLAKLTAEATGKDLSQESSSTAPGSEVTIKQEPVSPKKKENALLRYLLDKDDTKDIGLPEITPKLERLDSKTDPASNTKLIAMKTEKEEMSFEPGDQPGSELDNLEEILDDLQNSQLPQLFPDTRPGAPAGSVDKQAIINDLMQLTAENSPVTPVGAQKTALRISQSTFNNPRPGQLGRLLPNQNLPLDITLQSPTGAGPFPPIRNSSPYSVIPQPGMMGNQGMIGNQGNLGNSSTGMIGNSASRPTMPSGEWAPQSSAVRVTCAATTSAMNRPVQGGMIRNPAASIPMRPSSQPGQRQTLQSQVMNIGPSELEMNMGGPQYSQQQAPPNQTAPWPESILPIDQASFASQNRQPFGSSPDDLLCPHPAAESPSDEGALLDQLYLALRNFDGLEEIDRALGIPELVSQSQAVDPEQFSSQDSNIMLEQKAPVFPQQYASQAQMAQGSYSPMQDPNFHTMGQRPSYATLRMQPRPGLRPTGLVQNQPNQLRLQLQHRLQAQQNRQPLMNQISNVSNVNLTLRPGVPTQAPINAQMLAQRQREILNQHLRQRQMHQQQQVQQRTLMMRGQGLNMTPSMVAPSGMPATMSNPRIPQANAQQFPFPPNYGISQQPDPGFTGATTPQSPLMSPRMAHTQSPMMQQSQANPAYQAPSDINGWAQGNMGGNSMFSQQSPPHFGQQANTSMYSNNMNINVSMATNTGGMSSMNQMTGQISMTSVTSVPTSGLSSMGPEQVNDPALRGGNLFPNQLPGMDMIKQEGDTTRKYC
Chain of Protein-arginine deiminase type-4 (Homo sapiens) (Q9UM07 whole entry, looked up): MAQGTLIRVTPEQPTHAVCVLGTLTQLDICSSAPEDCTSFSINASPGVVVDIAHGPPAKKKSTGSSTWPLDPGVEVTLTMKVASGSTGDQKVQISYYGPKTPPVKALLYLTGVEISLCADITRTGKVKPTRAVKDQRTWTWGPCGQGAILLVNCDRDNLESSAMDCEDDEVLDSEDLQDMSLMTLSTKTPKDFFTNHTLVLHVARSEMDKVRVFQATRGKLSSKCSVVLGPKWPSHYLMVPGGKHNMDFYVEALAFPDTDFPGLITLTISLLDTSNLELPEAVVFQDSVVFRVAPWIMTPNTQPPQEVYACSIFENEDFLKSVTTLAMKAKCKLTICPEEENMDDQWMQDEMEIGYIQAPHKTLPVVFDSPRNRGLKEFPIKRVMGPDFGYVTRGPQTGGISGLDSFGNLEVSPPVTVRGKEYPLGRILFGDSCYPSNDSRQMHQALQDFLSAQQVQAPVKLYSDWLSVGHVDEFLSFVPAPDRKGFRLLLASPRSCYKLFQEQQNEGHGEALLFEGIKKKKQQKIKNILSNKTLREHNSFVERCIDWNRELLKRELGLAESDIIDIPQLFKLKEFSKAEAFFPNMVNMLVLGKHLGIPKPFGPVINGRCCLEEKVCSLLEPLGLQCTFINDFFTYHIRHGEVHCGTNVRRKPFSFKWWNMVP
Chain of Oxysterols receptor LXR-beta (Homo sapiens) (P55055 whole entry, looked up, the tested form may be a part): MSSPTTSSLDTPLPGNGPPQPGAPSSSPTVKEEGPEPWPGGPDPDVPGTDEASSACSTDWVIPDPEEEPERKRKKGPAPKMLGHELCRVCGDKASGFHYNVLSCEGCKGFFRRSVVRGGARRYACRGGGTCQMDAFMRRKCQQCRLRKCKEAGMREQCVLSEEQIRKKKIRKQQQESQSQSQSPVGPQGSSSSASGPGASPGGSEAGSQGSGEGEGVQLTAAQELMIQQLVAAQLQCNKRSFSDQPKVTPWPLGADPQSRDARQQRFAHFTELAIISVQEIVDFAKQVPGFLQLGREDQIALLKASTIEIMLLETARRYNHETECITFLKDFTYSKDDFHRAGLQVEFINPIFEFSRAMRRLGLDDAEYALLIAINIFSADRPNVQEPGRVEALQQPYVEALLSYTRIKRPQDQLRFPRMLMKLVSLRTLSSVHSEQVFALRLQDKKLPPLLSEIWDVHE
Chain of Platelet-activating factor acetylhydrolase IB subunit alpha1 (Homo sapiens) (Q15102 whole entry, looked up): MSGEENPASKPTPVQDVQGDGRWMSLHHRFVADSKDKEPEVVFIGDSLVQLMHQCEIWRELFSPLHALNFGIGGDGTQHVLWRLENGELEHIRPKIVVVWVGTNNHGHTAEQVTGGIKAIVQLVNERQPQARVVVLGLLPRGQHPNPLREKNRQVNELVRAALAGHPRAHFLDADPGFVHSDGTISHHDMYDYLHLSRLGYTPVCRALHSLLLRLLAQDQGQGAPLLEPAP

On to `COc1ccc(Cl)cc1NC(=O)CCS(=O)(=O)c1ccc(Br)cc1`, for which the inhibition in assay [1] is 6.91%; in assay [2] it was 46.5% (active).

For the compound `O=C(CCn1c(SCC(=O)c2ccccc2)nc2ccccc2c1=O)NCc1ccc(F)cc1`, the inhibition is -13.1% in assay [3] and -0.06% in assay [4].

With `COCCOC(=O)c1sc(=S)n(CCOC)c1N`, the inhibition in assay [3] was 19.6% (active); in assay [1], 85.4% (active); in assay [2], 131% (active); in assay [5] it was 21.3%; in assay [6], 42.3% (active); in assay [7], 33.1% (active). In addition, in assay [8], the inhibition was 47.4% (active).

Consider `CC[N+](C)(CC)CCC[n+]1c(-c2ccccc2)c2cc(N)ccc2c2ccc(N)cc21`, for which the inhibition in assay [3] is 61.8% (active); in [9] it was 85.8% (active).

As for `c1ccc(CSc2nnc(-c3ccco3)c(-c3ccco3)n2)cc1`, the inhibition is 1.53% in assay [3]; 13.9% in [1]; 59.9% (active) in [2]; 33.6% in assay [9]; 33.6% (active) in assay [10].

As for `Cc1ccc(-c2cn3cc(C)ccc3n2)cc1`, the inhibition is 85% (active) in [11]; 8.78% in assay [12]; 45.9% (active) in [13]; 69.2% (active) in [14]; 20.1% (active) in [15]; 43.9% (active) in assay [16].

Regarding `Cc1ccc(NS(=O)(=O)c2ccc(N/N=C/c3ccccc3OCC(=O)O)c([N+](=O)[O-])c2)c(C)c1`, the inhibition is 17.7% in assay [3], 74.8% (active) in assay [5], 84.3% (active) in [10] and 50.2% (active) in assay [17].

`Cc1ccc(-c2nc3c(cnn3-c3ccccc3)c(=O)o2)cc1`: the inhibition in assay [3] was 16.2%.

For `O=C(NNc1c2ccccc2nc2ccccc12)c1cc2ccccc2cc1O`, the inhibition in assay [3] is 51.3% (active); in [5] it was -6.46%; in assay [8] it was 41% (active).

On to `C/C(=N\Nc1cccc(C(=O)O)c1)c1ccc2c(c1)Nc1ccccc1S2`, for which the inhibition in assay [3] was 26.1% (active).

For the compound `CN(NC(=O)c1ccccc1F)c1nc(C(F)(F)F)nc2ccccc12`, the inhibition in assay [11] is 77% (active); in [12] it was 59.6% (active); in assay [6], 4.94%; in assay [7] it was 2.71%.

Consider `O=C(Nc1ccc(-c2csc(Nc3cccc(C(F)(F)F)c3)n2)cc1)c1cccc(C(F)(F)F)c1`, for which the inhibition in [3] is 33.6% (active).

`O=C(N/N=C/c1sc(N2CCCCC2)nc1-c1cccs1)c1cccnc1`: the inhibition is 9.2% in assay [3], 12.7% in assay [18] and 58.4% (active) in [17].

For `CCCn1c(O)c(CN2CCCC(C)C2)c(C)c(C#N)c1=O` (configuration not stated), the results for the inhibition in [1] and in assay [2] were 36.2% (active) and 39.3%, respectively.

Regarding `Cc1ccc(C(=O)O)cc1-c1ccc(/C=C2\SC(=O)N(CC(=O)Nc3ccc4c(c3)OCO4)C2=O)o1`, the inhibition was 18.5% in assay [1] and 60.8% (active) in assay [2].

For the compound `CCCCC(=O)Nc1nc(C)c(-c2csc(Nc3ccc(Cl)cc3)n2)s1`, in assay [3], the inhibition was 8.42%.

For the compound `COc1cccc(C2Nc3cccc4cccc(c34)N2)c1`, in assay [3], the inhibition is 12.6%.

For the compound `C/C(=C\c1ccco1)C1Nc2cccc3cccc(c23)N1`, the inhibition in assay [3] is 26.3% (active).

As to `Oc1oc(-c2ccccc2Br)nc1/C=N/c1ccccn1`, the inhibition in assay [3] was 68.7% (active).

Turning to `O=c1[nH]c(=S)[nH]c2[nH]c(=S)[nH]c12`, the inhibition in assay [1] was 42.2% (active); in [2] it was 98.7% (active).

As for `O=[N+]([O-])c1cc(Cl)cc(/C=N/NC(=S)Nc2cc(S(=O)(=O)N3CCOCC3)ccc2Cl)c1O`, the inhibition was 46.8% (active) in [3]; 24.4% in [1]; 42.4% (active) in assay [2]; 125% (active) in assay [17]; -14.9% in [6]; 38.1% (active) in assay [7]. Also, in assay [8], the inhibition was 77.1% (active).

As to `Cc1[nH]n(C(N)=S)c(=O)c1N=Nc1ccc(Cl)cc1Cl`, in assay [3], the inhibition is 22.4% (active).

Turning to `COC(=O)CSc1nccc(-c2cccs2)n1`, the inhibition in [3] is -1%.

`COc1ccc(/C=C/C(=O)OCC(=O)Nc2cccc(Oc3ccccc3)c2)c(OC)c1`: the inhibition in [3] is 47.3% (active).

For `COc1ccc(OC)c(Nc2nc(-c3ccc(O)c(O)c3)cs2)c1`, the inhibition in [3] was -20.9%; in [9], 2.96%; in assay [10], 50.8% (active).

As for `O=C(NC1CC1)c1ccc(-c2ccccc2)cc1`, the inhibition in assay [3] was -4.72%.

For the compound `Nc1ccc2nn(-c3ccc(Cl)cc3)nc2c1`, the inhibition in assay [11] is -145%; in assay [12], 4.57%. Further, the activation is 1.78% in [19] and 9.23% (active) in assay [20].

With `Clc1ccccc1CSc1nnc(-c2ccco2)c(-c2ccco2)n1`, the inhibition in [3] is 1%; in assay [9], 23.6%; in [17], 2.03%; in assay [8], 27.6%.

In the case of `O=C(C1=C(O)C(=O)N(c2ncccn2)C1c1cccs1)c1ccco1` (configuration not stated), the inhibition in assay [1] was 59.5% (active); in assay [2], 88.2% (active).

As to `Oc1ccc(C2Nc3cccc4cccc(c34)N2)cc1`, the inhibition in [3] was 14.4%; in [5], 12.9%.

As for `Cc1cccc(-c2nc(Nc3ccc(O)cc3)c3ccccc3n2)c1`, the results for the inhibition in [3] and in assay [5] were 17.7% and -0.9%, respectively.

Turning to `COc1ccc(-c2onc3ccc(C(C)=O)cc23)cc1`, the inhibition in assay [1] was 172% (active).

As to `COc1cc([C@H](Cc2ccccc2)NC(C)=O)oc(=O)c1`, the inhibition in assay [1] was 37.8% (active); in assay [2], 40.9% (active).

Regarding `Cc1ccc(S(=O)(=O)C(C#N)c2nc3ccccc3nc2N2CCCC2)cc1C` (configuration not stated), the inhibition in assay [1] is 74.9% (active); in [2], 82.8% (active); in [9], 26.5%.

Consider `C=CCNc1nnc(SCC(=O)N2CCCCC2)c2ccccc12`, for which the inhibition was 55.6% (active) in assay [1] and 67.8% (active) in assay [2].
